Assay results published in PubChem BioAssay (Tox21).
Results filed as inconclusive are left out. Activity calls are given as the source filed them. The call rests on the fitted dose curve; in most records, active means well fitted curve in the direction sought with a large enough effect in the repeat runs; inconclusive means weak or mixed curves; inactive means no such curve, though single readings can be large; an effect the other way counts as inactive or inconclusive.

The compounds below were run against Nuclear receptor subfamily 1 group I member 2 (Homo sapiens) (UniProt O75469) (assay: CYP3A4 induction through human pregnane X receptor (PXR) by small molecules, qHTS assay (AID 1346984)). Conditions: DPX-2 HepG2 PXR, CYP3A4-luciferin luminescence, 24 h; series mostly up to 46.1 µM; activation: at the top concentration.
Summary of the method: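 qHTS, concentration-response format: HepG2 DPX-2 line, PXR/CYP3A4-luc. Exposure 24 h, 37C. Substrate Luciferin-IPA 3uM final, 3 h. Detection One-Glo, 30 min RT.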
Further: nearly all actives have a fitted effect of over 40% in size.
On the % scale 0 is the no-effect control and ±100 the full control effect.

Compound | activation
CNC(C)CCC=C(C)C (stereo unspecified) | 14.1% (inactive)
O=c1oc2cc(O)ccc2s1 | -10.3% (inactive)
NCc1ccccc1CC(=O)N[C@@H]1C(=O)N2C(C(=O)O)=C(CSc3nnnn3CC(=O)O)CS[C@H]12 | 28.9% [at 20.6 µM] (inactive)

The compounds below were run against Nuclear receptor subfamily 1 group I member 2 (Homo sapiens) (UniProt O75469) (assay: Human pregnane X receptor (PXR) activation by small molecules, qHTS assay (AID 1346985; further: potency means the concentration at half of the fitted maximal effect)). Conditions: DPX-2 HepG2 CYP3A4-luciferase, 24 h; series mostly up to 38.3 µM; activation: at the top concentration.
Summary of the method: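 DPX-2 cells (HepG2 co-transfected with a PXR response element and a CYP3A4-promoter luciferase construct) were seeded at 2,000 per well, rested 5 hr at 37C, then exposed to DMSO-dissolved compounds for 24 hr. Activation was read as luciferase luminescence.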

Compound | activation | Potency
C[Se]CCC(N)C(=O)O (stereo unspecified) | -5.08% (inactive) | 
O=C(CCCN1CCC(C(=O)c2ccc(F)cc2)CC1)c1ccc(F)cc1 |  | 15.8 µM (active)
Cc1cc(/C=C/c2ccc3cc(N(C)C)ccc3[n+]2C)c(C)n1-c1ccccc1 | -14.9% [at 17.1 µM] (inactive) | 
C[C@]12CC[C@@H]3c4ccc(O)cc4CC[C@H]3[C@@H]1CC[C@@H]2OP(=O)(O)O | 9.42% (inactive) | 
COCC(=O)Nc1cc(Sc2ccccc2)ccc1N=C(NC(=O)OC)NC(=O)OC | 95.6% (inactive) | 
C=C[C@]1(C)C[C@@H](OC(=O)CSC(C)(C)CNC(=O)[C@H](N)C(C)C)[C@]2(C)[C@H](C)CC[C@]3(CCC(=O)[C@H]32)[C@@H](C)[C@@H]1O |  | 8.91 µM (active)
CN(C)CC/C=C1/c2ccccc2CSc2ccccc21 | 16.1% [at 17.1 µM] (inactive) | 
CN1[C@@H]2CC[C@H]1CC(OC(c1ccccc1)c1ccccc1)C2 (stereo partly specified) |  | inactive
CCN(CC)Cc1cc(Nc2ccnc3cc(Cl)ccc23)ccc1O | 11.5% [at 17.1 µM] (inactive) | 
CC(=O)c1ccc2c(c1)N(CCCN1CCN(CCO)CC1)c1ccccc1S2 | 21.1% (inactive) | 
S=C1SCN(Cc2ccccc2)CN1Cc1ccccc1 |  | 14.1 µM (active)
Cc1nc(NS(=O)(=O)c2ccc(N)cc2)nc(C)c1Br | 11.8% (inactive) | 
CC(/C=C/C=C(\C)C(=O)O[C@@H]1O[C@H](CO[C@@H]2O[C@H](CO)[C@@H](O)[C@H](O)[C@H]2O)[C@@H](O)[C@H](O)[C@H]1O)=C\C=C\C=C(C)\C=C\C=C(/C)C(=O)O[C@@H]1O[C@H](CO[C@@H]2O[C@H](CO)[C@@H](O)[C@H](O)[C@H]2O)[C@@H](O)[C@H](O)[C@H]1O | 11.8% (inactive) | 
CCN(CC)CCOc1ccc(-c2nc3cc(Cl)ccc3s2)cc1 |  | 10 µM (active)
C[C@]12C=CC(=O)N[C@@H]1CC[C@@H]1[C@@H]2CC[C@]2(C)[C@@H](C(=O)Nc3cc(C(F)(F)F)ccc3C(F)(F)F)CC[C@@H]12 | -1.88% (inactive) | 
CC1(C)S[C@@H]2[C@H](NC(=O)C(C(=O)O)c3ccsc3)C(=O)N2[C@H]1C(=O)O (stereo partly specified) | -3.43% (inactive) | 
C=Cc1c(C)c2cc3nc(cc4[nH]c(cc5nc(cc1[nH]2)C(C)=C5CCC(=O)OC)c(CCC(=O)O)c4C)[C@@]1(C)C3=CC=C(C(=O)OC)[C@H]1C(=O)OC | -3.24% (inactive) | 
C[C@]12CCC(=O)C[C@@H]1CC[C@@H]1[C@@H]2CC[C@]2(C)C=CC[C@@H]12 | -2.3% (inactive) | 
CC(C)N1CCN(c2ccc(OC[C@H]3CO[C@](Cn4cncn4)(c4ccc(Cl)cc4Cl)O3)cc2)CC1 |  | 5.62 µM (active)
O=C(O)c1c(Cl)c(Cl)c(Cl)c(Cl)c1-c1c2cc(I)c(=O)c(I)c-2oc2c(I)c(O)c(I)cc12 | 17.3% (inactive) | 
C=CCNC1=C2C[C@@H](C)C[C@H](OC)[C@H](O)[C@@H](C)/C=C(\C)[C@H](OC(N)=O)[C@@H](OC)/C=C\C=C(/C)C(=O)NC(=CC1=O)C2=O |  | 6.31 µM (active)
CC(C)(C)NC[C@H](O)COc1ccccc1C1CCCC1 | 15% [at 17.1 µM] (inactive) | 
Nc1ncnc2c1ncn2[C@@H]1O[C@H](COP(=O)(O)OP(=O)(O)OP(=O)(O)O)[C@@H](O)[C@H]1O | -0.355% (inactive) | 
CNC(C)CCC=C(C)C (stereo unspecified) | -1.36% (inactive) | 
OCCN1CCN(CC/C=C2/c3ccccc3Sc3ccc(Cl)cc32)CC1 | 10.2% [at 17.1 µM] (inactive) | 
O=c1oc2cc(O)ccc2s1 | 16% (inactive) | 
NCc1ccccc1CC(=O)N[C@@H]1C(=O)N2C(C(=O)O)=C(CSc3nnnn3CC(=O)O)CS[C@H]12 | 1.33% [at 17.1 µM] (inactive) | 
Nc1ccc(S(=O)(=O)Nc2ncccn2)cc1 | 2.38% [at 17.1 µM] (inactive) | 
